# Measured values from the supplement of paper PMC8728848.
# This is one part of a sample in which the strongest signals are shown more often than they occur.
# Legend:
# Assay in all cases: glycan array binding signal (z-score within array); higher = stronger binding
# Conditions in all cases: glycan notation: IUPAC condensed, linker removed
# [1] = molecular target: Fuc(a1-2)Gal(b1-3)GalNAc(b1-3)Gal(a1-4)Gal(b1-4)Glc
# Procedure, shortened: (§1)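 The Consortium for Functional Glycomics database supplied 3228 glycan arrays, of which those lacking an available protein sequence were dropped. The binding signal, a within-array Z-score, was averaged across arrays of the same protein sequence and across linkers. Negative scores can be read as non-binding.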
# Fuc(a1-2)GlcNAc = molecular target: Fuc(a1-2)GlcNAc
# Procedure, shortened: as §1
# Gal(a1-6)Glc = molecular target: Gal(a1-6)Glc
# Procedure, shortened: as §1
# [2] = molecular target: Gal(b1-3)[Fuc(a1-4)]GlcNAc(b1-3)Gal(b1-4)[Fuc(a1-3)]GlcNAc
# Procedure, shortened: as §1
# Gal(b1-4)Glc6S = molecular target: Gal(b1-4)Glc6S
# Procedure, shortened: as §1
# [3] = molecular target: Gal(b1-4)GlcNAc(b1-3)Gal(b1-4)Glc
# Procedure, shortened: as §1
# Glc(a1-4)Glc = molecular target: Glc(a1-4)Glc
# Procedure, shortened: as §1
# Glc(a1-6)Glc(a1-6)Glc = molecular target: Glc(a1-6)Glc(a1-6)Glc
# Procedure, shortened: as §1
# Glc(b1-4)Glc = molecular target: Glc(b1-4)Glc
# Procedure, shortened: as §1
# [4] = molecular target: GlcNAc(a1-3)Gal(b1-4)GlcNAc
# Procedure, shortened: as §1
# [5] = molecular target: GlcNAc(b1-4)GlcNAc(b1-4)GlcNAc
# Procedure, shortened: as §1
# [6] = molecular target: Man(a1-2)Man(a1-2)Man(a1-6)[Man(a1-3)]Man
# Procedure, shortened: as §1
# [7] = molecular target: Neu5Ac(a2-3)Gal(b1-4)[Fuc(a1-3)]GlcNAc
# Procedure, shortened: as §1
# [8] = molecular target: Neu5Ac(a2-3)Gal(b1-4)[Fuc(a1-3)]GlcNAc(b1-3)Gal(b1-4)[Fuc(a1-3)]GlcNAc(b1-3)Gal(b1-4)[Fuc(a1-3)]GlcNAc
# Procedure, shortened: as §1
# Neu5Ac(a2-3)GalNAc = molecular target: Neu5Ac(a2-3)GalNAc
# Procedure, shortened: as §1
# [9] = molecular target: Neu5Ac(a2-6)Gal(b1-4)GlcNAc(b1-3)Gal(b1-4)GlcNAc
# Procedure, shortened: as §1
# [10] = molecular target: Neu5Ac(a2-6)Gal(b1-4)GlcNAc(b1-3)Gal(b1-4)[Fuc(a1-3)]GlcNAc(b1-3)Gal(b1-4)[Fuc(a1-3)]GlcNAc
# Procedure, shortened: as §1
# [11] = molecular target: Neu5Ac(a2-8)Neu5Ac(a2-8)Neu5Ac
# Procedure, shortened: as §1
binder,measurement,setting,value
FaeGad (Escherichia coli) (protein) WMTGDFNGSVDIGGSITADDYRQKWEWEVGTGLNGFGSVLNDLTNGGTKLTITVTGNKPILLGRTKEAFATPVTSGVDGIPHIAFTDYEGASVELRNPDGETEKGLTYFVLPMKNAEGTKVGSVKVNASYAGALGRGGVTSADGELMSLFAEGSHAIFYGGLPTNVKNSELKGGSAAAARTELFGSLSKNDILGQIQRVNANITSLVNVPGSFNENMAYTDGSVVSVAYALGIANGQTIEATFNQAVTTSTQWSAPLNVAITYY,glycan array binding signal (z-score),[1],-0.404
same,glycan array binding signal (z-score),Fuc(a1-2)GlcNAc,-0.247
same,glycan array binding signal (z-score),Gal(a1-6)Glc,0.615
same,glycan array binding signal (z-score),[2],0.979
same,glycan array binding signal (z-score),Gal(b1-4)Glc6S,0.601
same,glycan array binding signal (z-score),[3],0.629
same,glycan array binding signal (z-score),Glc(a1-4)Glc,9.55
same,glycan array binding signal (z-score),Glc(a1-6)Glc(a1-6)Glc,10.2
same,glycan array binding signal (z-score),Glc(b1-4)Glc,3.57
same,glycan array binding signal (z-score),[4],0.188
same,glycan array binding signal (z-score),[5],0.137
same,glycan array binding signal (z-score),[6],1.83
same,glycan array binding signal (z-score),[7],-0.45
same,glycan array binding signal (z-score),[8],-0.187
same,glycan array binding signal (z-score),Neu5Ac(a2-3)GalNAc,-0.452
same,glycan array binding signal (z-score),[9],-0.289
same,glycan array binding signal (z-score),[10],-0.414
same,glycan array binding signal (z-score),[11],-0.377
